Results as given in PubChem BioAssay (EPA / NIEHS).
Records with an inconclusive call do not appear. Activity calls are given as the source filed them. Rule for the calls, unless noted: active = hit-call score of the fitted dose curve at least 0.9, where 1 is the maximum; inconclusive = response in the unintended direction; inactive = score below 0.9.

Experiments:
[1] = system: Thyroperoxidase (TPO), gene 54314; test: CCTE_Simmons_AUR_rTPO: CCTE's Amplex UltraRed Assay for Thyroperoxidase (TPO) Inhibition, Simmons Lab (AID 2283662);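 for AC50: potency for loss of signal meaning inhibition of peroxidase activity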
Procedure, shortened: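 Endpoint is decreased Amplex UltraRed fluorescence after a 30-min, 37C reaction of rat thyroid microsomes with 300 uM H2O2. Eight test concentrations (5 nM–87.5 uM final) in 0.5% DMSO, three biological replicates each.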

[2] = Tanguay_ZF_120hpf_TR_legacy: (Legacy) Oregon State University Tanguay Lab 120 Hour Post-fertilization zebrafish Assay for Touch Response (AID 2283667)
Procedure, shortened: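 Tropical 5D wild-type zebrafish embryos statically exposed to 120 hpf at 28°C, sealed and dark-covered, 0.64% DMSO final; touch response scored as present/absent by brightfield microscopy at 120 hpf. Trimethyltin chloride 5 uM positive control; dead embryos not scored.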

[3] = CCTE_Padilla_ZF_144hpf_TERATOSCORE: (Legacy) CCTE's 144 Hour Post-fertilization zebrafish Assay Teratoscore, Padilla Lab (AID 2283679; active = hit-call score of the fitted dose curve at least 0.9, where 1 is the maximum; inactive = score below 0.9;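 for AC50: zebrafish embryos with chorions exposed by immersion from 6-8 hpf to 5 dpf with daily renewal; teratogenicity score from eye scoring of death hatching and malformations at 144 hpf; higher score means more developmental defects relative to DMSO baseline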)
Procedure, shortened: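 Larvae scored by eye at 144 hpf for death, hatching and malformations after a day in clean Hanks'. Before that, daily-renewed exposure at 80 uM (0.4% DMSO, 26C) from roughly 6-8 hpf through 5 dpf, 4 embryos per chemical.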

[4] = STM_H9_OrnithineISnorm_perc: Stemina devTOX quickPredict H9 human embryonic stem cell (hESC)-based Assay for Ornithine (ORN) Metabolite Biomarker, Normalized (AID 2283712; active = hit-call score of the fitted dose curve at least 0.9, where 1 is the maximum; inactive = score below 0.9;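 note: ornithine released into spent medium during last day measured by mass spectrometry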)
Procedure, shortened: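 Undifferentiated pluripotent H9 hESCs were exposed to compound for 72h, with media and compound replaced every 24h. Ornithine in final 24-h conditioned media was measured by UPLC-HRMS, normalized to 13C-labeled spike-in standard and to median 0.1% DMSO control.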

[5] = CEETOX_H295R_MTT_cell_viability: Viability Assessment in the CeeTox HT-H295R MTT Assay (AID 2283718; active = hit-call score of the fitted dose curve at least 0.9, where 1 is the maximum; inactive = score below 0.9;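 for AC50: curve fitted both ways so AC50 may mark viability loss or gain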)
Procedure, shortened: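 Human H295R adrenal cells, prestimulated 48 h with 10 uM forskolin, were exposed 48 h to chemicals in 0.1% DMSO. Viability was measured in the same wells by MTT (0.5 mg/ml, 4 h, 37 C), absorbance 570/650 nm, as percent of controls.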

[6] = Tanguay_ZF_120hpf_ActivityScore_legacy: (Legacy) Oregon State University Tanguay Lab 120 Hour Post-fertilization zebrafish Assay Score for Activity (AID 2283742);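 for AC50: dechorionated Tropical 5D wild-type zebrafish embryos held singly per well; static exposure from 6 hpf until 120 hpf at 28 °C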
Procedure, shortened: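 Dechorionated Tropical 5D embryos, one per well from 6 hpf, statically exposed to 120 hpf at 28 °C in 0.64% DMSO. Mortality and malformations scored binary by brightfield microscopy; activity score combines 18 endpoints, fitted positively versus DMSO.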

[7] = system: Thyroperoxidase (TPO), gene 445522; test: CCTE_Simmons_GUA_TPO: CCTE's Guaiacol Assay for Thyroperoxidase (TPO) Inhibition, Simmons Lab (AID 2283750)
Procedure, shortened: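 Porcine thyroid microsomes (25 ug) in 200mM potassium phosphate, preincubated 30 s at 37C with compound (8 concentrations, 5 nM–87.5 uM) and 35mM guaiacol; 1mM H2O2 starts reaction. Absorbance change at 450nm over first 80 s; loss of signal versus DMSO, three replicates.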

[8] = biological target: Luciferin 4-monooxygenase (Photinus pyralis) (UniProt P08659); test: CCTE_Simmons_QuantiLum_inhib_2: CCTE's Firefly Luciferase Inhibition Assay, Simmons Lab (AID 2283767)
Procedure, shortened: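 Recombinant firefly luciferase (5 ng/well, 200 mM potassium phosphate with 1 mg/ml BSA) was exposed to 8 concentrations from 5 nM to 87.5 uM (final, 0.5% DMSO) for 30 min at 37C in the dark. Loss of luminescence versus DMSO was read after injecting D-luciferin/ATP-analogue reagent.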

[9] = ArunA_CellTiter_hNC: Viability Assessment in the ArunA Biomedical's Oris Neural Crest (hNC) Cell Migration Assay (AID 2283752)
Procedure, shortened: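 Human H9-derived neural crest stem cells were plated at 60,000 per well on Matrigel in growth medium with LIF and bFGF, incubated 16 h at 37C, then exposed to chemical for 72 h. Viability was read with CellTiter Aqueous One as loss of signal versus DMSO.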

[10] = ArunA_Migration_hNP: ArunA Biomedical's Oris Neuroprogenitor (hNP) Cell Migration Assay (AID 2283754)
Procedure, shortened: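 Human H9-derived hNP1 neuroprogenitors on Matrigel with LIF/bFGF, plated around seeding stoppers for 16 h at 37C; stoppers removed at start of 72 h chemical exposure. Calcein-AM staining, fluorescence 494/517 nm in detection zone; loss-of-signal vs DMSO; cytochalasin D control.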

[11] = ArunA_Migration_hNC: ArunA Biomedical's Oris Neural Crest (hNC) Cell Migration Assay (AID 2283755)
Procedure, shortened: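 Human H9-derived neural crest stem cells, 60,000/well on Matrigel, 16 h at 37C, then 72 h chemical exposure after seeding-stopper removal. Migration into detection zone read as calcein-AM fluorescence (ex494/em517), relative to DMSO.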

[12] = ArunA_NOG_NucleusCount: ArunA Biomedical's Neurite Outgrowth (NOG) Assay for Nucleus Count (AID 2283756)
Procedure, shortened: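 Human H9-derived differentiated neurons were exposed for 48 h right after seeding. Hoechst-stained nuclei gated by size and intensity were counted by automated high-content imaging as viable neurons. Loss of signal vs DMSO.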

[13] = ArunA_NOG_NeuriteLength: ArunA Biomedical's Neurite Outgrowth (NOG) Assay for Neurite Length (AID 2283757)
Procedure, shortened: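 Differentiated human H9-derived neurons were exposed for 48 h from seeding, then stained with Hoechst and βIII-tubulin. Automated high-content imaging gave total neurite length per valid neuron, counting processes >10 um. Loss of signal was scored versus DMSO.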

[14] = ArunA_NOG_NeuritesPerNeuron: ArunA Biomedical's Neurite Outgrowth (NOG) Assay for Neurites Per Neuron (AID 2283758)
Procedure, shortened: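 Differentiated human H9-derived neurons exposed to chemicals for 48 h from seeding, then stained with Hoechst and βIII-tubulin/DyLight 488. Automated imaging counted neurites (processes >10 um) per valid neuron; loss of signal versus DMSO scored.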

[15] = ArunA_NOG_BranchPointsPerNeurite: ArunA Biomedical's Neurite Outgrowth (NOG) Assay for Branch Points Per Neurite (AID 2283759)
Procedure, shortened: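 Automated image analysis traced neurites (processes >10 um) from valid cell bodies after Hoechst and βIII-tubulin staining. hNN cells from H9 embryonic stem cells, 48 h exposure. Fitted bidirectionally against DMSO.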

Sequence of Luciferin 4-monooxygenase (Photinus pyralis) (P08659 whole entry, looked up): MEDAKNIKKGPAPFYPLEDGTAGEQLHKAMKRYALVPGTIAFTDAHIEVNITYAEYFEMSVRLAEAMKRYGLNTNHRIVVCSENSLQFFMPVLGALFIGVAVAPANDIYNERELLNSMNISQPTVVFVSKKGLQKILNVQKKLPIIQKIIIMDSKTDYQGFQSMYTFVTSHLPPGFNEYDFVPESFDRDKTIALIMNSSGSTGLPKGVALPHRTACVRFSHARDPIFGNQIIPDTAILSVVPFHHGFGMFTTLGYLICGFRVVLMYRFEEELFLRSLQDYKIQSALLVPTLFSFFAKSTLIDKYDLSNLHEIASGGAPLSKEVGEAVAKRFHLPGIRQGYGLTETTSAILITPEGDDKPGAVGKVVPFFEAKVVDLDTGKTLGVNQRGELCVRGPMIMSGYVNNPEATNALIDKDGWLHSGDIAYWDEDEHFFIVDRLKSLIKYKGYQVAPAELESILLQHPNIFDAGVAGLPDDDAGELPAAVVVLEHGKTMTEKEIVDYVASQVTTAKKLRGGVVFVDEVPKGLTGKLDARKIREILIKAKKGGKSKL

## CCOc1ccc2c(c1)C(C)=CC(C)(C)N2
[1]
  AC50: 1.48 µM (active)
[2]
  outcome: inactive
[3]
  AC50: 57.7 µM (active)
[4]
  outcome: inactive
[5]
  outcome: inactive
[6]
  outcome: inactive
[7]
  AC50: 130 µM (active)
[8]
  outcome: inactive

## Cc1ccc(C)c(O)c1C
[1]
  AC50: 10.5 µM (active)
[2]
  outcome: inactive
[6]
  outcome: inactive
[7]
  outcome: inactive
[8]
  outcome: inactive

## CC1=C(/C=C/C(C)=C/C=C/C(C)=C/CO)C(C)(C)CCC1
[1]
  AC50: 28.6 µM (active)
[3]
  AC50: 28.2 µM (active)
[4]
  outcome: inactive
[6]
  outcome: inactive
[8]
  outcome: inactive

## COCCOCCOC
[2]
  outcome: inactive
[3]
  outcome: inactive
[4]
  outcome: inactive
[6]
  outcome: inactive

## O=C(OCCCCCOC(=O)c1ccccc1)c1ccccc1
[2]
  outcome: inactive
[3]
  outcome: inactive
[5]
  outcome: inactive
[6]
  outcome: inactive

## Cc1cccc([N+](=O)[O-])c1C
[2]
  outcome: inactive
[6]
  outcome: inactive

## COc1ccc(S(=O)(=O)N2C(=O)[C@@](c3ccccc3OC)(N3C[C@H](O)C[C@H]3C(=O)N(C)C)c3cc(Cl)ccc32)c(OC)c1
[2]
  outcome: inactive
[4]
  AC50: 5.99 µM (active)
[5]
  AC50: 3.43 µM (active)
[6]
  outcome: inactive

## COC(=O)c1ccc(O)cc1
[2]
  outcome: inactive
[3]
  outcome: inactive
[4]
  AC50: 0.091 µM (active)
[5]
  outcome: inactive
[6]
  outcome: inactive
[9]
  outcome: inactive
[10]
  outcome: inactive
[11]
  outcome: inactive
[12]
  AC50: 13.7 µM (active)
[13]
  AC50: 18.1 µM (active)
[14]
  AC50: 17.4 µM (active)
[15]
  AC50: 14.8 µM (active)

## CNC(=O)[C@H]1O[C@@H](n2cnc3c(NCc4cc(Cl)ccc4OCc4cc(C)no4)ncnc32)[C@H](O)[C@@H]1N
[1]
  outcome: inactive
[2]
  outcome: inactive
[6]
  outcome: inactive
[8]
  outcome: inactive

## CCCCCC(=O)O
[2]
  outcome: inactive
[6]
  outcome: inactive

## CCCCCCCCCCO
[2]
  outcome: inactive
[3]
  outcome: inactive
[6]
  outcome: inactive

## CC=Cc1ccc(O)c(OC)c1
[1]
  AC50: 6.14 µM (active)
[3]
  AC50: 53.8 µM (active)
[5]
  outcome: inactive
[6]
  outcome: inactive
[8]
  outcome: inactive

## CC1(C)CC(N=C=O)CC(C)(CN=C=O)C1 (stereo not drawn)
[2]
  outcome: inactive
[3]
  outcome: inactive
[5]
  AC50: 22.3 µM (active)
[6]
  outcome: inactive

## NC(=O)Cn1c(=O)cc(CCN2CCN(c3nccc4sccc34)CC2)c2ccc(F)cc21
[2]
  outcome: inactive
[4]
  AC50: 0.0187 µM (active)
[5]
  outcome: inactive
[6]
  outcome: inactive

## O=c1[nH]cc(F)c(=O)[nH]1
[2]
  outcome: inactive
[4]
  AC50: 4.61 µM (active)
[6]
  outcome: inactive

## c1cc(-c2ccncc2)ccn1
[2]
  outcome: inactive
[5]
  outcome: inactive
[6]
  outcome: inactive

## CN1CCN(Cc2cc(-c3ccc4[nH]c(=O)oc4c3)co2)[C@@H](c2ccc(F)cc2)C1
[2]
  outcome: inactive
[3]
  AC50: 18.6 µM (active)
[4]
  outcome: inactive
[5]
  outcome: inactive
[6]
  outcome: inactive

## C=CCOC(=O)c1ccccc1C(=O)OCC=C
[2]
  outcome: inactive
[3]
  AC50: 16.6 µM (active)
[5]
  outcome: inactive
[6]
  AC50: 37.4 µM (active)

## Clc1cc(Cl)c(Cl)cc1Cl
[2]
  outcome: inactive
[6]
  outcome: inactive

## O=C(O)Cc1ccccc1Nc1c(Cl)cccc1Cl
[2]
  outcome: inactive
[3]
  AC50: 4.79 µM (active)
[4]
  outcome: inactive
[6]
  AC50: 35 µM (active)

## C[Si]1(C)O[Si](C)(C)O[Si](C)(C)O[Si](C)(C)O1
[2]
  outcome: inactive
[6]
  outcome: inactive

## Oc1ccc2c(c1)OC[C@@H](N1CCC(O)(c3ccc(F)cc3)CC1)[C@H]2O
[2]
  outcome: inactive
[3]
  AC50: 1.46 µM (active)
[5]
  outcome: inactive
[6]
  outcome: inactive
